Source: PubChem BioAssay AID743455 (The Scripps Research Institute Molecular Screening Center, 2014)
The other results are listed elsewhere or left out. Calls of active or inactive are those of the source.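 The calls were made as follows: active = IC50 at or below 10 µM; inactive = IC50 above 10 µM.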

test: 535nm fluorescence optical interference, dose response, artefact control for HGIII-sPLA2 inhibitor project, biochemical, QFRET (AID 743455); conditions: BODIPY FL product fluorescence interference, cell-free

IC50, inactive:
Cc1ccc2sc(NNC(=O)c3ccc4c(c3)OCCO4)nc2c1C > 122 µM, Cn1cc(Cl)c(C(=O)NNC(=S)Nc2cccc(Cl)c2)n1 > 122 µM, COc1ccc(C(=O)NC(=S)NNC(=O)c2c(-c3ccccc3)noc2C)cc1 > 122 µM, O=C(NNC(=S)NC1CCCCC1)c1ccccc1Cl > 122 µM, CC(C)CC(=O)NC(=S)NNC(=O)c1cccc([N+](=O)[O-])c1 > 122 µM, O=C(N/N=C/c1cc(Cl)cc([N+](=O)[O-])c1O)C(O)(c1ccccc1)c1ccccc1 > 122 µM, O=C(NNC(=S)Nc1ccc(F)cc1)[C@H]1C[C@@H]1c1ccccc1 > 122 µM, Cc1cccc(-n2cnc(C(=O)NNC(=S)Nc3ccccc3)c2)n1 > 122 µM, C/C(=N\NC(=S)Nc1ccc(C)cc1)c1cc2ccccc2o1 > 122 µM, COc1ccc2c(c1)c(=Cc1ccc(N(C)C)cc1)c1cc(-c3ccccc3)[n+](C)n12 > 122 µM, O=C1C(=O)N(Cc2ccc(-c3ccsc3)cc2)c2ccc(OC(F)(F)F)cc21 > 122 µM, O=C(NNC(=S)Nc1ccc(Br)cc1Cl)c1ccco1 > 122 µM, COc1ccc(Cl)cc1C(=O)NNC(=S)NC1CCCC1 > 122 µM
